# Results reported in PubChem BioAssay AID686978 (National Center for Advancing Translational Sciences (NCATS), 2013).
# The whole screen tested about 420,000 compounds, of which about 64,000 (15%) were called active. Another 27% or so got no clear call; they are omitted. Only a sample is shown. A number with no mark means an inactive call. The call rests on the fitted dose curve; in most records, active means well fitted inhibition curve with a large enough effect; inconclusive means small, poorly fitted or top-dose-only effect; inactive means flat fitted curve, though single readings scatter.
# Test: qHTS for Inhibitors of human tyrosyl-DNA phosphodiesterase 1 (TDP1): qHTS in cells in absence of CPT; further: nearly all actives have a fitted effect of over 55% in size
# Settings: DT40 Tdp1-/- hTDP1 cells, no CPT, ATP luminescence, 48 h; activity change, negative = growth inhibition: at 46.2 µM (top of the series)
# Outline: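 Growth of hTDP1-complemented DT40 Tdp1-knockout cells is measured by ATP luminescence after at least 48 hr compound exposure at 37 °C, with DMSO substituting for the 20 nM CPT used in the parallel screen.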
# On the % scale 0 is the no-effect control and ±100 the full control effect; potency means the concentration at half of the fitted maximal effect.
SMILES,"activity change, negative = growth inhibition",Potency
CCCN1CCN(CCCNC(=O)c2ccc3nc(Cc4ccccc4)oc3c2)CC1,-27.3%,
S=c1[nH]nc(CSCc2ccc(Cl)cc2Cl)n1-c1ccccc1,,15.8 µM (active)
COc1ccccc1CC(NC(C)=O)C(=O)NC1CCN(C(=O)Nc2ccccc2Cl)CC1 (configuration not stated),1.02%,
CCOc1ccc(C(CC(=O)O)NC(=O)Cc2ccccc2)cc1OC (configuration not stated),4.25%,
COc1ccc(OC)c(-n2nnc(-c3nc(-c4cc(OC)c(OC)c(OC)c4)no3)c2C)c1,-28.3%,
O=C(Nc1cccc(Cl)c1)c1cc([N+](=O)[O-])ccc1N1CCN(CCO)CC1,-10.6%,
CC1CN(C(=O)CCC(=O)NCCCN2CCC(Cc3ccccc3)CC2)c2cc(Cl)ccc2O1 (configuration not stated),,18.4 µM (active)
Cn1c(CCNS(=O)(=O)c2ccc(F)cc2)nnc1SCc1cccnc1,-12.9%,
C[n+]1ccc(/C=C/c2c[nH]c3ccccc23)cc1,,0.651 µM (active)
Cc1cc(-c2nnc(SCC(=O)Nc3ccc(F)cc3)n2N)n[nH]1,21.3%,
O=C(NCCCCO)C(F)(F)C(F)(F)C(F)(F)C(=O)NCCCCO,4.75%,
Cc1ccc(CC2C(=O)N(c3ccc(F)cc3)C(=O)C2C)cc1 (configuration not stated),-5.78%,
COc1cc2nc(NCC(C)c3ccccc3)n3nc(-c4ccccc4)nc3c2cc1OC (configuration not stated),,13 µM (active)
CCCC1NC(=O)NC(C)=C1C(=O)OCC (configuration not stated),-0.636%,
COc1ccccc1C(=O)NNC(=O)c1ccc(NC(=O)c2ccccc2)cc1,-8.31%,
NS(=O)(=O)c1ccc(CCNC(=O)CNC(=O)Cc2ccccc2)cc1,12.8%,

SMILES,"activity change, negative = growth inhibition",Potency
Cn1nc(C(F)(F)F)cc1-c1ccc(/C=C(\C#N)C(=O)c2cccc(C(F)(F)F)c2)s1,-1.63%,
COc1ccc(Nc2nc(NCc3ccco3)nc(N/N=C/c3ccccc3Cl)n2)cc1,,23.1 µM (active)
O=S(=O)(NC1CC1)c1ccc(Cl)cc1,1.98%,
COc1ccc(Nc2cc(=O)n(-c3ccccc3)c3c2c(=O)n(C)c(=O)n3C)cc1,-18.7%,
Cc1cc(C)c(-c2csc(NC(=O)CCCc3nc4ccccc4c(=O)[nH]3)n2)c(C)c1,,8.2 µM (active)
CS(=O)(=O)N1CCN(c2ccc(C(=O)NC3C4CC5CC(C4)CC3C5)cc2[N+](=O)[O-])CC1 (configuration not stated),,23.1 µM (active)
Cc1ccccc1N1CC(C(=O)Nc2ccc(S(=O)(=O)N3CCCC3)cc2)CC1=O (configuration not stated),-26%,
COc1cccc(NC(=O)COc2cc(C)cc3oc(=O)cc(C)c23)c1,10.1%,
CC(NC(=S)Nc1ccccc1)C1COc2ccccc2O1 (configuration not stated),-13.7%,
Cc1cc(C(=O)NNC(=O)CCC2CCCCC2)c(C)o1,4.76%,
COC(=O)COc1ccc2c(c1C)O/C(=C\c1ccco1)C2=O,-27.7%,
CCc1cccc(NC(=O)COC(=O)C2CCN(c3ccc(C(F)(F)F)cn3)CC2)c1,,8.2 µM (active)
O=C(CN1C2CCC1CC(NC(=O)C1CC1)C2)NCc1ccccc1 (configuration not stated),1.04%,
O=c1cnnc(Nc2ccccc2)[nH]1,0.313%,
COC(c1ccccc1)c1nnc(CCC(=O)N2CCN(CCOc3ccccc3)CC2)o1 (configuration not stated),-28.4%,
c1ccc2cc(C3=NCCN3)ccc2c1,-24%,
